Experimental data: the supplement of paper PMC4723716

System: Plasmodium falciparum NF54 gametocytes
Assay: viability index relative to DMSO control (fraction); higher = less gametocyte killing
Conditions: 12.5 µM, incubation time: 72 h
Summary of the method: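 P. falciparum NF54 gametocytes at stages I–V were treated with compound at 12.5 µM for 72 hr at 37°C under low oxygen in serum-containing medium (0.50% gametocytemia, 1.25% hematocrit), then stained with MitoTracker Red CMXRos and imaged in serum-free medium containing 500 nM dye. The viability index is the gametocyte particle count divided by the plate mean of solvent-only wells.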

[1] = gametocyte stage: Stage I viability index
[2] = gametocyte stage: Stage II viability index
[3] = gametocyte stage: Stage III viability index
[4] = gametocyte stage: Stage IV viability index
[5] = gametocyte stage: Stage V viability index

| SMILES | viability index [1] | viability index [2] | viability index [3] | viability index [4] | viability index [5] |
| --- | --- | --- | --- | --- | --- |
| CN(C)c1ccc(N2C(N)=NC(N)=NC2(C)C)cc1 | 1.05 | 0.931 | 1.04 | 1.05 | 1.21 |
| Cn1c(=O)c2cc(C(=O)NCCCN3CCCCCC3)sc2c2ccccc21 | 1.01 | 0.857 | 0.926 | 0.957 | 0.725 |
| c1ccc(Cn2c(N=Nc3c(Nc4ccccc4)ccc4ccccc34)nc3ccccc32)cc1 | 0.00884 | 0.0106 | 0.058 | 0.149 | 0.209 |
| Cc1ccc(OCCCCCCNCCO)c(C)c1 | 1.13 | 1.04 | 1.05 | 0.934 | 0.909 |
| c1ccc(CNc2nc(Nc3ccccc3)nc3ccccc23)cc1 | 0.0367 | 0.211 | 0.586 | 0.563 | 0.481 |
| Cc1cc(C)cc(Nc2cc(C)nc3nc(C(F)(F)F)nn23)c1 | 1.02 | 1.07 | 1.18 | 0.869 | 0.835 |
| COc1ccc(C)c2sc(N(Cc3cccnc3)C(=O)c3ccc(C#N)cc3)nc12 | 0.441 | 0.704 | 0.95 | 0.794 | 1.01 |
| Nc1ccc(-c2nc3cc(Oc4ccc(Oc5ccc6[nH]c(-c7ccc(N)cc7)nc6c5)cc4)ccc3[nH]2)cc1 | 0.000874 | 0.0108 | 0.0271 | 0.0253 | 0 |
| CCOC(=O)c1cn(CC)c2cc(N(C)CCc3ccc(OC)c(OC)c3)c(F)cc2c1=O | 0.63 | 0.723 | 0.912 | 0.827 | 0.923 |
| CCOC(=O)c1cnc2ccc(CC)cc2c1O | 0.377 | 0.505 | 0.734 | 0.733 | 0.846 |
| Cc1cccc(Nc2nc(N)c3ccccc3n2)c1 | 0.0785 | 0.635 | 0.948 | 0.854 | 0.692 |
| Cc1cc(N2CCCC2)nc(Nc2ccc(NC(=O)CCc3ccccc3)cc2)n1 | 0.0734 | 0.0508 | 0.261 | 0.345 | 0.13 |
| CC(=O)Nc1nnc(SCc2c(C)cc(C(C)(C)C)cc2C)s1 | 0.854 | 0.701 | 0.894 | 0.793 | 0.912 |
| CCN(CC)c1cc(C)c2cc(NC(=O)c3cccc(OC)c3)ccc2n1 | 0.154 | 0.563 | 0.864 | 0.967 | 1.01 |
| CC(C)(C)CC(C)(C)NCC(O)COc1ccc2c(c1)CCC2 (stereo not given) | 0.221 | 0.273 | 0.615 | 0.666 | 0.462 |
| COCCN(C(=O)Cc1cccs1)C(C(=O)NCc1ccc(OC)cc1)c1ccc(C(C)C)cc1 (stereo not given) | 0.846 | 0.801 | 1.18 | 1.11 | 0.967 |
| CCOc1c(Cl)cc(CNCC(O)c2ccccc2)cc1OC (stereo not given) | 0.231 | 0.272 | 0.793 | 0.918 | 0.714 |
| Nc1ccc(-c2nc3cc(Cc4ccc5[nH]c(-c6ccc(N)cc6)nc5c4)ccc3[nH]2)cc1 | 0.0227 | 0.00833 | 0.0204 | 0.0127 | 0 |
| Oc1ccccc1CN1CCN(C(c2ccccc2)c2ccccc2)CC1 | 0.0221 | 0.102 | 0.437 | 0.535 | 0.615 |
| Cc1ccccc1OCCSc1nc2ccc(NC(=O)c3cccs3)cc2s1 | 1.13 | 0.918 | 1.08 | 0.927 | 1.27 |

| SMILES | viability index [1] | viability index [2] | viability index [3] | viability index [4] | viability index [5] |
| --- | --- | --- | --- | --- | --- |
| O=C(NC1CCN(Cc2ccccc2)CC1)c1cc(C(=O)NC2CCN(Cc3ccccc3)CC2)cc(C(=O)NC2CCN(Cc3ccccc3)CC2)c1 | 0.0629 | 0.0649 | 0.0393 | 0.0475 | 0.013 |
| O=C(Nc1ccccc1O)c1ccc(Oc2cccc(C(=O)Nc3ccccc3O)c2)cc1 | 0.00331 | 0.161 | 0.434 | 0.456 | 0.462 |
| COC(=O)c1ccc(C2C3=C(O)CC(c4ccc(F)cc4)CC3=Nc3ccccc3N2C(=O)c2ccccc2)cc1 (stereo not given) | 0.00524 | 0.005 | 0.0149 | 0 | 0 |
| CCOC(=O)c1cnc2c(CC)cccc2c1O | 1.15 | 0.838 | 0.966 | 0.835 | 0.844 |
| Cc1ccc(F)cc1NC(=O)c1cc(Cl)ccc1Nc1ccccc1 | 0.441 | 0.395 | 0.332 | 0.522 | 0.753 |
| COc1cc(C(=O)Nc2nc3c(cc4c5c(cccc53)CC4)s2)cc(OC)c1OC | 0.18 | 0.5 | 1.04 | 0.775 | 0.818 |
| O=C(CSc1nccn2nc(-c3ccccc3)cc12)Nc1cc(C(F)(F)F)ccc1Cl | 0.845 | 0.896 | 0.973 | 1.08 | 1.4 |
| Cc1cc(C)c2c(c1)OCN(Cc1ccccc1Cl)C2 | 0.0442 | 0.13 | 0.569 | 0.663 | 0.615 |
| CCOc1ccc(Nc2ccnc3cc(Cl)ccc23)cc1 | 0.0699 | 0.411 | 0.852 | 0.728 | 0.558 |
| CCOc1ccc2nc(C)cc(Nc3ccc(N(C)C)cc3)c2c1 | 0.157 | 0.571 | 0.868 | 0.943 | 0.857 |
| COc1ccc(C(=O)Nc2ccc3nc(N4CCCCC4)cc(C)c3c2)cc1OC | 0.275 | 0.58 | 0.95 | 0.9 | 0.989 |
| CN(C)CCCNCc1ccc(-c2ccc(F)c(Cl)c2)o1 | 0.202 | 0.376 | 0.376 | 0.339 | 0.104 |
| Cc1ccnc(NC(c2cccc(OCc3ccccc3)c2)c2ccc3cccnc3c2O)c1 (stereo not given) | 0.0271 | 0.015 | 0.0204 | 0.00316 | 0 |
| CN(C)CCNc1cc(-c2ccccc2)nc2ccccc12 | 0.685 | 0.795 | 0.924 | 0.883 | 0.727 |
| COc1ccc(-c2cc(=O)oc3c4c(ccc23)OCN(Cc2ccc(F)cc2)C4)cc1 | 0.0192 | 0.0833 | 0.406 | 0.516 | 0.545 |
| c1ccc2c(NCCc3c[nH]c4ccccc34)c3ccccc3nc2c1 | 0.145 | 0.22 | 0.609 | 0.687 | 0.675 |
| Cc1cc(NC(=O)C2c3ccccc3C(=O)N(CC(C)C)C2c2cccs2)no1 (stereo not given) | 0.0387 | 0.0193 | 0.0636 | 0.188 | 0.0879 |
| CCOc1ccc(-c2nc(NC(=O)c3cccc(S(C)(=O)=O)c3)sc2C)cc1 | 0.956 | 0.686 | 1.1 | 0.857 | 0.857 |
| Cc1[nH]c(-c2ccc(F)cc2)cc1C(=O)NC1CCN(Cc2ccccc2)CC1 | 0.131 | 0.502 | 0.744 | 0.881 | 1.09 |
| COc1ccccc1N=C1C(=O)c2ccccc2C(O)=C1N1CCCCC1 | 0.0188 | 0.0203 | 0.0297 | 0.0699 | 0.0879 |

| SMILES | viability index [1] | viability index [2] | viability index [3] | viability index [4] | viability index [5] |
| --- | --- | --- | --- | --- | --- |
| COc1cc(-c2nc(-c3ccccc3)c(-c3ccccc3)[nH]2)cc(OC)c1O | 0.0446 | 0.247 | 0.358 | 0.532 | 0.221 |
| COc1ccc(C(=O)Nc2nonc2-c2ccc(OC)c(OC)c2)cc1Cl | 0.564 | 0.401 | 0.487 | 0.568 | 0.736 |
| CN(C)CCCNc1c2ccccc2nc2ccccc12 | 0.0663 | 0.0164 | 0.0835 | 0.201 | 0.231 |
| CC(O)(c1ccc(Cl)cc1)C(CN1CCCCC1)c1ccccc1 (stereo not given) | 0.115 | 0.32 | 0.809 | 0.818 | 0.802 |
| CCCCCn1c(=N)n(CC(O)COc2cccc(C)c2)c2ccccc21 (stereo not given) | 0.0988 | 0.0949 | 0.32 | 0.459 | 0.221 |
| CCOC(=O)c1ccc2nc(-c3ccccc3)cc(O)c2c1 | 0.606 | 0.719 | 0.761 | 0.757 | 1.12 |
| COc1ccc(NC(=O)C2c3ccccc3C(=O)N(CC(C)C)C2c2cccs2)cc1Cl (stereo not given) | 0.0453 | 0.00483 | 0.0636 | 0.24 | 0.11 |
| CCOc1cc2c(cc1OCC)C(c1cc(C)c(O)c(C)c1)NCC2 (stereo not given) | 0.0111 | 0.123 | 0.642 | 0.851 | 0.78 |
| OC(CNCC1CCCO1)Cn1c2ccc(Cl)cc2c2cc(Cl)ccc21 (stereo not given) | 0.0685 | 0.0647 | 0.468 | 0.65 | 0.56 |
| CCOc1cc2c(cc1OCC)C(c1cc(Cl)c(O)c(OCC)c1)NCC2 (stereo not given) | 0.0402 | 0.163 | 0.539 | 0.829 | 0.922 |
| Oc1ccc(Cl)cc1CNc1nc2ccccc2[nH]1 | 0.0751 | 0.545 | 0.822 | 0.891 | 0.736 |
| CCOC(=O)c1cn(CC)c2cc(N3CCCCC3)c(F)cc2c1=O | 0.592 | 0.9 | 0.81 | 0.769 | 0.791 |
| CCCCCCc1cc2cc(-c3nc4ccccc4[nH]3)c(=Nc3ccccc3C)oc2cc1O | 0.0472 | 0.138 | 0.501 | 0.601 | 0.506 |
| COc1ccc2c(c1)C1(Nc3ccccc3-c3nc4ccccc4n31)C(=O)N2 (stereo not given) | 0.0265 | 0.00483 | 0.017 | 0.0608 | 0.033 |
| COc1ccc(C2C(C(=O)Nc3cccc(OC)c3)c3ccccc3C(=O)N2C2CCCCC2)cc1 (stereo not given) | 0.0691 | 0.0974 | 0.488 | 0.551 | 0.519 |
| CCN1CCN(c2cc(C)c3cc(NC(=O)c4ccc(OC)c(OC)c4)ccc3n2)CC1 | 0.33 | 0.677 | 1.04 | 0.818 | 0.901 |
| CC(=O)c1sc(NC(=O)Nc2ccc(C)cc2C)nc1C | 0.271 | 0.455 | 0.673 | 0.801 | 0.714 |
| COc1cccc(NC(=O)[C@H](C(C)C)n2c(=O)[nH]c3ccccc3c2=O)c1 | 0.0552 | 0.0213 | 0.0736 | 0.286 | 0.341 |
| Oc1ccccc1CNCC12CC3CC(CC(C3)C1)C2 | 0.274 | 0.297 | 0.638 | 0.818 | 0.769 |
| O=C(Cc1ccccc1)NC(c1ccc(Cl)cc1)c1c(O)ccc2ccccc12 (stereo not given) | 0.0691 | 0.316 | 0.631 | 0.604 | 0.857 |
